Experiment [1] in a line: AP1 Signaling Pathway (AID 357).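 Further: ME-180 reporter cells stimulated with EGF at its EC50 level; on the % scale 0 is the no-effect control and ±100 the full control effect.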 The procedure, abridged:
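In this screen, ME-180 cells in Opti-MEM with 0.5% dialyzed FBS received EC50 EGF and compound titrations for 5 h. AP-1 reporter beta-lactamase was detected via CCF4 ratio, giving AC50 for positive and negative modulators.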

Experiment [2] can be described thus: NFAT Signaling Pathway (AID 444).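 Further: carbachol stimulus at about its EC50 of 1 µM final; on the % scale 0 is the no-effect control and ±100 the full control effect.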 The conditions noted are these: Jurkat NFAT-bla M1, carbachol, beta-lactamase ratio, 5 h. The gist of the method: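 Jurkat cells carrying an NFAT-driven β-lactamase reporter and co-transfected muscarinic M1 receptor were treated with compound plus carbachol (1 uM final, an EC50 level) for 5 h at 37 °C. CCF4 loading followed for 1 h at RT; 460/530 nm ratio gave %activity.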

Experiment [3] in a line: Stat Signaling Pathway (AID 446).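 Further: ME-180 cervical cancer cells given 40 pM IL-6 alongside compound; SIE-controlled beta-lactamase reporter measured as 460/530 nm FRET emission ratio; on the % scale 0 is the no-effect control and ±100 the full control effect.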 Conditions: ME-180 SIE beta-lactamase reporter, IL-6 stimulated, 5 h; at 38 µM (top of the series) unless noted. The procedure, abridged:
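Screening format detects activators and inhibitors alike: ME-180 SIE-bla cells stimulated at 40 pM IL-6 for 5 hrs with compound, then dual-emission beta-lactamase read at 405 nm excitation.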

Experiment [4] has as its target Glucocorticoid receptor (Homo sapiens) (UniProt P04150). The experiment in a line: GR-EFC Redistribution (AID 451; calls by dose curve; further: potency means the concentration at half of the fitted maximal effect). The conditions noted are these: CHO-K1 GR-EFC translocation, beta-gal luminescence, 2 h. The gist of the method: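 CHO-K1 cells stably expressing nuclear-localized β-gal enzyme acceptor and GR fused C-terminally to the enzyme donor fragment; ligand-driven nuclear translocation restores β-gal by complementation. Compounds titrated up to 46 uM final, 2 h at 37 °C; luminescence read.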

Experiment [5] addresses Mitogen-activated protein kinase 10 (Mus musculus) (UniProt Q61831). The experiment in a line: JNK3 AlphaScreen Assay (AID 530).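 Further: kinase came from lysate of stimulated human HepG2 cells; signal reports phosphorylation of biotinylated GST-cJun 1-79 at Ser73 with 10 µM ATP; on the % scale 0 is the no-effect control and ±100 the full control effect.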 The gist of the method:
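JNK3 came from HepG2 lysates pre-activated with IL-1beta and TNF-alpha and phosphorylated biotinylated GST-cJun (1-79) at 10 uM ATP, pH 7.6, room temperature. Compounds were titrated. AlphaScreen signal used anti-phospho-cJun (Ser73) antibody.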

Experiment [6] deals with 3',5'-cyclic-AMP phosphodiesterase 4B (Homo sapiens) (UniProt Q07343). The experiment in a line: qHTS Assay for Inhibitors of PDE-IV (AID 607; active means well fitted activation curve with a large enough effect in the main read-out, with a control signal flat, not every such curve was filed as active; further: % of control where 0% means no effect). The gist of the method: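 The readout is membrane depolarisation from a cAMP-sensing CNG channel, detected with a potential dye at ex 535/em 590. Cells were HEK293-derived (endogenous PDE-IV) at 1000 cells/well, titrated up to 22.9 uM final.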
Sequence of 3',5'-cyclic-AMP phosphodiesterase 4B (Homo sapiens) (Q07343 whole entry, looked up): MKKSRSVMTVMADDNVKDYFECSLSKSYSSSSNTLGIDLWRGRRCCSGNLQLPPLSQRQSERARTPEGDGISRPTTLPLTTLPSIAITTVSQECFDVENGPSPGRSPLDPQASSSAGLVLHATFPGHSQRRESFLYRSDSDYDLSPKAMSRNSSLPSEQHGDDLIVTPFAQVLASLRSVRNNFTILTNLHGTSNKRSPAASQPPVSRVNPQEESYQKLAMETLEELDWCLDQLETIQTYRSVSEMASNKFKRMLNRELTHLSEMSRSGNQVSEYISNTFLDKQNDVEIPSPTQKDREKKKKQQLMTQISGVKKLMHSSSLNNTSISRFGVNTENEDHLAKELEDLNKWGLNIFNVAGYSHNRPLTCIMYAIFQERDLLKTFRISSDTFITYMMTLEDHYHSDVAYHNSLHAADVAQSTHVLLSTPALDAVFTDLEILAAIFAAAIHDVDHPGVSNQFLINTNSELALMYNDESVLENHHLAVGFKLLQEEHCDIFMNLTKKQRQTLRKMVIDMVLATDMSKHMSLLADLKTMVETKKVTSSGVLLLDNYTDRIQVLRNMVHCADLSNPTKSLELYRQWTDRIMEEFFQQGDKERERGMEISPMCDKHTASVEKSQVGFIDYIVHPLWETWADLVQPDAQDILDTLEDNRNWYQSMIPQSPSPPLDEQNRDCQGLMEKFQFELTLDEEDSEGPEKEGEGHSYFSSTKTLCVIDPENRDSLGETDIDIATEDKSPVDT

Experiment [7] deals with Glucocorticoid receptor (Homo sapiens) (UniProt P04150). The experiment can be described thus: GR-GFP Redistribution (AID 450;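 active means compounds whose dose series gives a full or clear partial fitted curve of increased nuclear translocation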; further: potency means the concentration at half of the fitted maximal effect). The conditions noted are these: U2OS GR-GFP nuclear translocation, laser cytometry, 2 h.
Sequence of Glucocorticoid receptor (Homo sapiens) (P04150 whole entry, looked up, the tested form may be a part): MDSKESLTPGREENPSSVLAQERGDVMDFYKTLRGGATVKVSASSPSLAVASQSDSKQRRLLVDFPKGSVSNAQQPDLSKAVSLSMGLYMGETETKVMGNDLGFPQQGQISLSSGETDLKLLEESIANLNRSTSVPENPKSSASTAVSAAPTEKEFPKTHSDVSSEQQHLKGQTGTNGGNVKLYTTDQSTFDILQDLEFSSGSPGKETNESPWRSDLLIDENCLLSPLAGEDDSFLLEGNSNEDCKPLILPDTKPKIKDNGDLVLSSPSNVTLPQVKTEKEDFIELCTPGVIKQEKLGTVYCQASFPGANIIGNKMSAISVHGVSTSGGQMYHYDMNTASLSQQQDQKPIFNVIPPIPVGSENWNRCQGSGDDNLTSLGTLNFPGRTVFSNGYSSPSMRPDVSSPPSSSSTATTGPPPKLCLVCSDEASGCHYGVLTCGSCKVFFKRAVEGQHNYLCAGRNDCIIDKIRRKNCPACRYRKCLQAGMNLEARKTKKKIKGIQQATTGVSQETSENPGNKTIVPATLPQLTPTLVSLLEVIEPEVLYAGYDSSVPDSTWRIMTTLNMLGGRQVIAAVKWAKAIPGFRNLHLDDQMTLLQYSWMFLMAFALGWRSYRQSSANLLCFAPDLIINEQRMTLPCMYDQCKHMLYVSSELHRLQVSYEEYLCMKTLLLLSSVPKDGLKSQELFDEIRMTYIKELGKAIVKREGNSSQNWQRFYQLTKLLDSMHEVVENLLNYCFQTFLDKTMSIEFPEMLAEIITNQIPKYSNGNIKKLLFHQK
Experiment [8] deals with Cytochrome P450 1A2 (Homo sapiens) (UniProt P05177). The experiment in a line: p450-cyp1a2 (AID 410; calls by dose curve; further: potency means the concentration at half of the fitted maximal effect;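 on activity change, negative = inhibition: -100% = full effect of reference inhibitor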). The procedure, abridged: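 Human CYP1A2 (20nM) demethylated Luciferin-ME at its Km (100uM) in 100mM KPO4. After 10 min compound preincubation, NADPH regeneration ran the reaction 60 min at room temperature. Luciferin was read by luminescence, normalized to 57 uM furafylline.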
Sequence of Cytochrome P450 1A2 (Homo sapiens) (P05177 whole entry, looked up): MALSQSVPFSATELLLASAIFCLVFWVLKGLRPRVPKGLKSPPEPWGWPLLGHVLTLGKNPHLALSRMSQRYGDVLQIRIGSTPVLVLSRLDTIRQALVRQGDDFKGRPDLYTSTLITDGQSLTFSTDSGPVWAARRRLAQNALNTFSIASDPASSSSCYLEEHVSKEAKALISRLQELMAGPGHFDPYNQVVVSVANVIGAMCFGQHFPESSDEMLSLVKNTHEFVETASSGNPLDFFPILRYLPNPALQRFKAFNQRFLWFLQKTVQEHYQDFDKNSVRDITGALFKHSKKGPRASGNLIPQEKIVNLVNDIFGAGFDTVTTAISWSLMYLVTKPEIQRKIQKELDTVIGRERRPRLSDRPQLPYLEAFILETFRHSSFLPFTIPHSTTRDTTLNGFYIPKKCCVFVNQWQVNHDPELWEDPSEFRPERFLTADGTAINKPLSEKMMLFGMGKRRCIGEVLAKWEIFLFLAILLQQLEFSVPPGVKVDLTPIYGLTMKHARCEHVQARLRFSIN

In experiment [9] the target is Lysosomal acid glucosylceramidase (Homo sapiens) (UniProt P04062). The experiment can be described thus: Glucocerebrosidase-p2 (AID 348; in the data active means potency below about 10 µM; further: potency means the concentration at half of the fitted maximal effect). Conditions: purified GBA, blue fluorogenic substrate, 40 min. The procedure, abridged: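 Compounds titrated from 0.6 nM upwards against 0.2 nM enzyme in pH 5.9 citric acid/KH2PO4, taurocholate, tween-20; blue fluorogenic substrate 80 uM, 40 min room temperature, stopped and read Ex 365/Em 440 for AC50.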
Sequence of Lysosomal acid glucosylceramidase (Homo sapiens) (P04062 whole entry, looked up): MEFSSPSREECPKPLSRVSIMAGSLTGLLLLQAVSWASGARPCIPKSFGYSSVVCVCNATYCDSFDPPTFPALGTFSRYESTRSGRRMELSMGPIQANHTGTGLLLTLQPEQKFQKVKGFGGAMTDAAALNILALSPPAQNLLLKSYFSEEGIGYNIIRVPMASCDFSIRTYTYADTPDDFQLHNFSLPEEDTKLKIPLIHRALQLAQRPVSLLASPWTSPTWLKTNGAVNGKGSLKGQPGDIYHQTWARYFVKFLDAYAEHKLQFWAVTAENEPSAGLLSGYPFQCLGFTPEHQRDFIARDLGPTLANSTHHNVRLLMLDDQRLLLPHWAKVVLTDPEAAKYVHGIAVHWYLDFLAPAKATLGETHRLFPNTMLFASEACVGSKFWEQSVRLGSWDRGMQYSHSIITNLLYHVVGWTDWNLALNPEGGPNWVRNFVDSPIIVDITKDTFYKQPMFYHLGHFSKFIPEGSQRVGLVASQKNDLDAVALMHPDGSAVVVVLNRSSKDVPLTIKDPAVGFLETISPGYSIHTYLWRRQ

Experiment [10] in a line: Cell Viability - BJ (AID 421; calls by dose curve;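 further: potency means the concentration at half of the fitted maximal effect; cells exposed to compound for 40 hours at 37 °C before readout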). Conditions: BJ fibroblast viability, qHTS. The procedure, abridged: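 Cytotoxicity in human BJ foreskin fibroblasts is scored as loss of cellular ATP after a 40-hour exposure, measured by luciferase luminescence. Controls are DMSO and 100 uM tamoxifen.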
Experiment [11] in a line: Cell Viability - Hek293 (AID 427;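 active means compounds whose dose-response curve shows a full or clear partial loss of cell viability, called from curve shape rather than a numeric limit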;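 further: potency means the concentration at half of the fitted maximal effect; cells exposed to compound for 40 hours at 37 °C before reading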). The conditions noted are these: qHTS. The procedure, abridged: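 qHTS, human embryonic kidney (adenovirus-transformed) cells; 40 hr cpd, 37 °C; CellTiter-Glo ATP luminescence. Norm: DMSO = 0, 100 uM tamoxifen = 100% inhibition. Hill-fit AC50.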
The nature of experiment [12]: Cell Viability - MRC5 (AID 434; calls by dose curve;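 further: potency means the concentration at half of the fitted maximal effect; potency reflects cytotoxicity seen as loss of intracellular ATP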). The conditions noted are these: MRC5 lung fibroblast viability, qHTS. The gist of the method: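 MRC5 normal human lung fibroblasts (1500/well) were treated with compounds for 40 hr at 37 °C in complete medium, and viable cells were measured as intracellular ATP by CellTiter-Glo luminescence. AC50 came from Hill fits, normalized to DMSO and 100 uM tamoxifen.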

Experiment [13] is described as follows: Cell Viability - SK-N-SH (AID 435; calls by dose curve;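 further: potency means the concentration at half of the fitted maximal effect; compound exposure lasted 40 h at 37 °C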). The conditions noted are these: SK-N-SH neuroblastoma cell viability qHTS. The gist of the method: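 Cells seeded at 1500 per well and incubated 5 hr at 37 °C. Compound added, then 40 hr at 37 °C. CellTiter-Glo added, 20 min at room temperature, luminescence read.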
A short description of experiment [14]: Cell Viability - N2a (AID 540; active means well fitted cell-killing curve with a large enough effect;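 further: plate controls were DMSO alone for no effect and tamoxifen control for full effect; nearly all actives have a fitted effect of over 45% in size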). The conditions noted are these: N2a mouse neuroblastoma cell viability; activity change, negative = cytotoxicity: at 92.2 µM (top of the series). The procedure, abridged:
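Mouse neuroblastoma N2a cells (1500/well) were preincubated 5 hr at 37 °C, then exposed to compounds for 40 hr at 37 °C in complete medium. Viability was read as intracellular ATP by CellTiter-Glo luminescence; AC50 from Hill fits.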

Experiment [15] can be described thus: Cell Viability - NIH 3T3 (AID 541; active means well fitted cell-killing curve with a large enough effect;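 further: plate controls were DMSO alone for no effect and tamoxifen positive control for full effect; nearly all actives have a fitted effect of over 25% in size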). The conditions noted are these: NIH 3T3 cell viability, qHTS. The procedure, abridged: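 NIH 3T3 mouse embryo fibroblasts (1000 cells/well) were plated in complete medium and treated with compound for 40 hr at 37 °C. Viability was read as intracellular ATP by CellTiter-Glo luminescence; AC50 values came from Hill-equation fits of concentration-response data.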

Experiment [16] is described as follows: Cell Viability - H-4-II-E (AID 543; active means well fitted cell-killing curve with a large enough effect; further: on the % scale 0 is the no-effect control and ±100 the full control effect; nearly all actives have a fitted effect of over 35% in size). The procedure, abridged:
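Rat hepatoma H-4-II-E cells (1500/well) were plated, incubated 5 hr at 37 °C, then exposed to compounds for 40 hr at 37 °C. Cellular ATP was read by CellTiter-Glo luminescence; AC50 came from Hill-equation fits of concentration-response data.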

Experiment [17] is described as follows: Cell Viability - SH-SY5Y (AID 544; active means well fitted cell-killing curve with a large enough effect; further: potency means the concentration at half of the fitted maximal effect; nearly all actives have a fitted effect of over 55% in size). The procedure, abridged:
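Human neuroblastoma SH-SY5Y cells (1500/well) in complete medium were exposed to compounds for 40 hr at 37 °C; intracellular ATP was then quantified by CellTiter-Glo luminescence after 20 min at room temperature. AC50 came from Hill-equation concentration-response fits.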

A short description of experiment [18]: Cell Viability - Renal Proximal Tubule (AID 545; active means well fitted cell-killing curve with a large enough effect;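 further: 0% = DMSO only and -100% = 100 µM tamoxifen; nearly all actives have a fitted effect of over 40% in size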). Conditions: renal proximal tubule cells viability; activity change, negative = cytotoxicity: at 91.7 µM (top of the series). The procedure, abridged: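 Cytotoxicity is scored as a concentration-dependent drop in cellular ATP in primary rat renal proximal tubule cells exposed for 40 hr. AC50 derives from Hill modelling.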

Experiment [19] is described as follows: Cell Viability - Mesenchymal (AID 546; active means well fitted cell-killing curve with a large enough effect;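 further: cells exposed to compound for 40 hours before reading; 0% = DMSO only and -100% = 100 µM tamoxifen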). The gist of the method:
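Normal human renal glomerulus-derived kidney mesenchymal cells, 1000 per well in complete medium, were treated with compounds for 40 hr at 37 °C. Viability was read as intracellular ATP by CellTiter-Glo luminescence; AC50 values came from Hill-equation fits of qHTS concentration-response data.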

Where [20] appears, read: at 38 µM (top of the series) unless noted.

Values joined by “and” are separate entries in the source; they are usually repeats but may differ in a detail not shown here. Equal values may be shown once. Unmarked numbers belong to inactive results. Records with an inconclusive call do not appear. Some structures have more than one record in an assay (separate samples or runs), and their calls can disagree. Active and inactive are the calls of the source. Unless noted, the call rests on the fitted dose curve; in most records, active means well fitted curve in either direction with a large enough effect (not every such curve was filed as active); inconclusive means small, poorly fitted or top-dose-only effect, or another doubt; inactive means flat fitted curve, though single readings scatter.

Take `NC(N)=NOCC[C@H](N)C(=O)O`: the compound was classed as inactive in experiment [1] and in experiment [5]. The activity change, negative = inhibition was -0.483% in [2] (at 17.2 µM (top of the series)) and 17% in experiment [2] (at 38 µM (top of the series)). For the same compound, the activity, negative = inhibition in experiment [3] was 4.59% [at 17.2 µM]. Further, in experiment [4], the Potency was > 46 µM and > 20.6 µM. Moreover, the Potency entry in [6] was “inactive”.

`CCCN(CCC)CCc1ccc(O)c(O)c1`: the result in [1] and in [5] was inactive. In experiment [2] (setting [20]), the activity change, negative = inhibition was -10.2%. Besides, the activity, negative = inhibition in experiment [3] was -14.3%. The Potency in experiment [7] and in experiment [4] was greater than 46 µM each time. Also, in [6], the Potency entry was “inactive”.

In the case of `CC(C)NP(=O)(NC(C)C)OP(=O)(NC(C)C)NC(C)C`, the compound was called inactive in experiment [1] and in [5]. The Potency entry in experiment [8] and in [6] was “inactive” each time. Further, the activity change, negative = inhibition in [2] (setting [20]) was -0.786%. Also, the activity, negative = inhibition in [3] was -17.3%. Besides, in experiment [4], the Potency is greater than 46 µM.

Regarding `CC(C)(C)c1cc(O)ccc1O`, the Potency in experiment [9] is greater than 11.4 µM; in experiment [10], greater than 92 µM; in experiment [11], greater than 92 µM; in experiment [12], greater than 92 µM; in experiment [13], greater than 92 µM; in [7] it was greater than 46 µM. The Potency in experiment [4] is greater than 9.22 µM; in experiment [17], 10 µM (active) and 12.6 µM (active). For the same compound, the values for the activity change, negative = inhibition in experiment [1], in experiment [8] and in experiment [2] (setting [20]) were 7.46% [at 7.69 µM], -8.4% [at 11.4 µM] and -2.58% [at 7.69 µM], respectively. Also, the activity, negative = inhibition in experiment [3] was -2.67% [at 7.69 µM]. Further, the compound was classed as inactive in experiment [5]. Moreover, the Potency result in experiment [14], in experiment [16], in experiment [18], in experiment [19] and in experiment [6] was “inactive” each time. In addition, the activity change, negative = cytotoxicity in experiment [15] (activity change, negative = cytotoxicity: at 92.2 µM (top of the series)) is -106% (active); in experiment [15] (at 92.2 µM (top of the series)), -22.3%.

For the compound `N#CCCN`, the outcome in experiment [1] and in experiment [5] was inactive. Besides, in [2] (setting [20]), the activity change, negative = inhibition was 7.43%. In addition, the activity, negative = inhibition in [3] is 20.4%. The Potency in experiment [7] and in experiment [4] was greater than 46 µM throughout. For the same compound, the Potency entry in [6] is “inactive”.

Regarding `CCCN(CCC)CCc1c[nH]c2ccc(C(N)=O)cc12`, the compound was classed as inactive in [1] and in [5]. Besides, the values for the Potency in [8] and in experiment [4] were 15.8 µM (active) and greater than 46 µM, respectively. The activity change, negative = inhibition in experiment [2] (setting [20]) is -26.6%. In experiment [3], the activity, negative = inhibition is 22.9%. Besides, the Potency result in [6] is “inactive”.

For the compound `Cc1sc2ccccc2c1CC1=NCCN1`, the call in experiment [1] and in [5] was inactive. Besides, the Potency in experiment [8] was 2.51 µM (active); in [4] it was greater than 46 µM. The activity change, negative = inhibition in experiment [2] (setting [20]) was -16.3%. Besides, the Potency entry in experiment [6] was “inactive”.

For the compound `CN1CCC(c2c[nH]c3ccc(O)cc23)CC1`, the compound was called inactive in experiment [1] and in experiment [5]. For the same compound, the activity change, negative = inhibition in experiment [2] (setting [20]) is -5.82%. In experiment [3], the activity, negative = inhibition is -0.0693%. For the same compound, the Potency in experiment [4] is greater than 46 µM. Also, the Potency result in [6] was “inactive”.

For `CCS(=O)(=O)Nc1cccc(C(=C2CCCCC2)c2cnc[nH]2)c1`, the outcome in experiment [1] and in experiment [5] was inactive. Besides, the activity change, negative = inhibition in experiment [2] (setting [20]) was 4.67%. Moreover, the activity, negative = inhibition in [3] is -26.3%. In addition, in experiment [4], the Potency was greater than 46 µM. Also, the Potency result in experiment [6] is “inactive”.

Values taken from PubChem BioAssay (NCATS).
